Assay outcomes (PubChem)
An excerpt weighted towards active compounds, which were near 3% of everything screened.
HEK293 viab – reduces viability of HEK-293 SNCA reporter cells; HEK-293-SNCA-luc viability, GF-AFC fluorescence, 24 h; Potency, µM (titrated, usually from 57.1 µM), most hits filed as cytotoxic; hit rate 0.12% among 150,000; AID 1671193; also: nearly all actives have a fitted effect of over 30% in size
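HEK-293-SNCA-luc cells (1500/well) plated 24 h, then exposed 24 h to a dilution series; GF-AFC added 30 min at 37C, fluorescence 405/540 nm; normalised to medium-only and DMSO wells, Hill fit.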
IP6K1 inhibitor – inhibitors of human IP6K1 | IP6K1 kinase, ADP-Glo luminescence, 2 h; active compounds read low | activity change, % (series mostly up to about 58 µM) | hit rate 0.81% among 140,000; in the data active = activity change below about -25%
Target sequence (Q92551 whole entry, looked up): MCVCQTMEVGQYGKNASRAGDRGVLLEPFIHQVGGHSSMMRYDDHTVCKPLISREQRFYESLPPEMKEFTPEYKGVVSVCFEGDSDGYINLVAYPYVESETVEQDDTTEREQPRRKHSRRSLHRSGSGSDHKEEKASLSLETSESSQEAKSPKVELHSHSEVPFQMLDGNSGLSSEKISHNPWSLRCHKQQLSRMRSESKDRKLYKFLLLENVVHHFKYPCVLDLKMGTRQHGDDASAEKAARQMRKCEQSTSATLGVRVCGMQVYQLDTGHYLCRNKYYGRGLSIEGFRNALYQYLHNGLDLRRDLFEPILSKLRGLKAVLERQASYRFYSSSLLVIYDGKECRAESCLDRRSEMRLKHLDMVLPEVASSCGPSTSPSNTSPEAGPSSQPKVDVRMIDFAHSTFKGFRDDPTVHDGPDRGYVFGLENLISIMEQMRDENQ
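ADP-Glo luminescence measures ADP made by human IP6K1 during a 2 h RT reaction with ATP/IP6 (mix at 1.3 mM/130 uM); top library doses 57.5 and 19.1 uM final.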
KDM5B inhibitor – blocks human KDM5B histone demethylase activity. KDM5B demethylase, FDH-coupled NADH fluorescence (FDH is formaldehyde dehydrogenase). Q9UGL1. Potency, µM (doses to about 57.7 µM), most hits filed as inhibitors. hit rate 2.6% among 220,000; also: nearly all actives have a fitted effect of over 70% in size
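Compound dilutions met 200 nM (final) KDM5BΔAP for 10 min at room temperature before substrate addition. The substrate mix held 12.5 µM H3K4me3 with cofactors 25 µM α-ketoglutarate and 50 µM Fe²⁺. NADH signal gain over 30 min defined activity.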
SNCA expr inh – SNCA gene expression inhibition. HEK-293 SNCA-luciferase knock-in, luminescence, 24 h. Potency, µM (highest dose often 57.2 µM), usual class: inhibitors. hit rate 0.17% among 140,000. AID 1671194; also: nearly all actives have a fitted effect of over 45% in size
Numbers stand for hits; . = inactive; ? = inconclusive; / = no result given; ! = a repeat was not active; [ ] = another dose, or the depositor's remark. Unless noted, calls follow the shape of the dose curve; as a rule, active = well fitted curve in the direction sought with a large enough effect; inconclusive = small, poorly fitted or top-dose-only effect, or another doubt; inactive = no such curve, though single readings can be large; an effect the other way counts as inactive or inconclusive.

SMILES | HEK293 viab | IP6K1 inhibitor | KDM5B inhibitor | SNCA expr inh
Fc1cccc(Cc2noc(-c3nc(-c4ccccc4)no3)n2)c1 | . | . | . | .
c1c[nH]c(-c2nc3ncccc3[nH]2)c1 | . | . | 141µM! | .
Cc1cc(C)cc(-c2ccc(CN3CCCC3C(=O)NCC3CC3)cc2)c1 (stereo not given) | . | . | / | .
c1ccc(CC2=NOC3(CCN(Cc4ccccc4)C3)C2)cc1 (stereo not given) | . | . | 31.6µM | .
O=C(NCc1ccccc1F)c1nc2sccn2c1-c1ccc(C(F)(F)F)cc1 | . | . | / | .
Cc1cc(C(=O)OCC(=O)Nc2ccc(C)c(F)c2)c2ccccc2n1 | / | / | . | /
Cc1c(CN2CCCC(C(=O)Nc3cccc(-c4cc5ccccc5[nH]4)c3)C2)cnn1C (stereo not given) | ? | . | 28µM | ?
COc1cccc(CN2CCc3c(cc(C(=O)Nc4ccc(C)cc4C)n3C)C2)c1 | . | . | ? | .
CN1CCN(c2ncnc3ccc(-c4ccc(C(=O)N(C)C)cc4)cc23)CC1 | . | / | / | .
CC(C)C[C@@H]1N[C@H](C(=O)NCCOc2ccccc2)Cc2c[nH]c3cccc1c23 | ? | . | . | ?
O=C(Cc1cc(Cl)c2c(c1)OCCO2)NC1CCN(CC2CCCCC2)CC1 | / | / | . | /
COCCNc1nc2c(S(=O)(=O)c3cc(C)ccc3C)nnn2c2ccccc12 | . | . | 79.4µM | .
Cc1ccc(-c2ccc3nnc(CNC(=O)c4cc(C)ccc4C)n3n2)cc1 | . | . | ? | .
Cc1ncnc(N2CCN(C(=O)C3CCN(C(=O)C4CC4)CC3)CC2)c1C | . | . | . | .
c1ccc2c(-c3nc4ccncc4[nH]3)c[nH]c2c1 | . | . | 39.8µM! | .
CCCC(=O)Nc1ccc(-c2nc(NC(C)(C)C)sc2C)cc1 | / | / | . | /
Cc1ccccc1-c1noc(-c2ccc(NC(C)c3cnn(C)c3)nc2)n1 (stereo not given) | ? | . | 28µM | ?
Cn1ncc2c(C(=O)NCc3cccnc3)cc(-c3cccc(F)c3)nc21 | / | . | / | /
O=C(Nc1ccc2oc(-c3cccc(F)c3)nc2c1)c1ccc2ccccc2c1 | . | . | .[11.5 µM] | .
Cc1noc2c(-c3cccnc3N3CCOCC3)cc(-c3ccccc3)nc12 | . | . | 35µM | .
Cc1cc(C)c(CNC(=O)c2nc(-c3ccccc3)cc3c2ccn3C(C)C)c(=O)[nH]1 | . | . | . | .
CCOc1ccc2oc(=O)cc(CN3CCN(Cc4ccccc4F)CC3)c2c1 | / | / | . | /
O=C(NCC1CCCO1)c1cc(-c2ccccc2F)cc2c1OCCN2Cc1cccnc1 (stereo not given) | . | . | 20µM | .
Cn1nccc1C(=O)NCC1Cn2cccc2CN1Cc1ccccc1 (stereo not given) | . | . | 22µM | .
COc1cccc(Nc2ncc3c(n2)C(C)(C(=O)Nc2nc(C)cs2)CC3)c1 (stereo not given) | . | . | 35.5µM | .
SMILES | HEK293 viab | IP6K1 inhibitor | KDM5B inhibitor | SNCA expr inh
O=C(Nc1cccc(-c2ccc(N3CCOCC3)nn2)c1)Nc1cc(F)ccc1F | ? | . | ? | ?
O=C(c1cc(-c2ccccc2F)cc2c1OCCN2Cc1cccnc1)N1CCC1 | . | . | ? | .
O=C(c1ccc2nnc(-c3ccc(OC(F)(F)F)cc3)n2c1)N1CCOCC1 | ? | . | / | .
CCOc1ccc(NC(=O)CSc2nnc(-c3ccncc3)n2-c2ccccc2)cc1 | . | . | . | .
COc1ccc(NC(=O)c2ccc3c(c2)NC(C)(COc2ccc4[nH]ccc4c2)CO3)cn1 (stereo not given) | . | . | 20µM | .
O=C(c1cc(Br)cn2ccnc12)N1CCC(N2CCNC2=O)CC1 | . | . | ? | .
O=C(c1ccc2c(c1)N(C(=O)c1ccccc1)CC2)N1CCN(c2cccc(Cl)c2)CC1 | ? | . | ? | ?
CCOc1ccccc1-c1noc(-c2nnn3c2COC(c2ccc(F)cc2)C3)n1 (stereo not given) | . | . | ? | .
O=C(N[C@H]1CO[C@H]2[C@@H]1OC[C@@H]2Nc1nccc(-c2cccc(F)c2)n1)c1cccs1 | . | . | 35µM | .
Cc1ccc(Cn2c(SCCO)nc3c2c(=O)[nH]c(=O)n3C)cc1 | / | / | . | /
CN(C)c1ccc2ncc(Nc3ccccc3Cl)n2n1 | . | . | 35µM | .
CCC(=O)Oc1ccc2c(=O)c(-c3ccc(OC)c(OC)c3)c(C(F)(F)F)oc2c1 | / | / | . | /
CN(c1ccccc1)c1ccc2c(n1)CN(CCOc1ccccc1)C(=O)CO2 | . | . | 32µM | .
COc1ccc(F)cc1Nc1cnc2ccc(N(C)Cc3cccnc3)nn12 | ? | . | 32µM | ?
O=C(NC1CCCC1)c1cc(C2CC2)nc2onc(C3CCNCC3)c12 | . | . | 79µM | .
CC1=C[C@@H](CNC(=O)c2cnccn2)[C@H](C(C)C)C[C@H]1Cc1nc2ccc(C)cc2[nH]1 | 39.8µM | . | . | .
COC(=O)c1c(SCC(=O)Nc2ccccc2C(F)(F)F)[nH]c2ccc(Cl)cc2c1=O | . | . | . | .
CC(Sc1ccc(Cl)cc1)C(=O)Nc1ccc(C(C)C)cc1 (stereo not given) | / | / | . | /
O=C(NCc1nnc2ccc(-c3ccccc3)nn12)c1ccc(F)cc1Cl | . | . | 28.2µM | .
CC1(C)CC(=O)C2=C(C1)NC(=O)CC2c1ccc(C(C)(C)C)cc1 (stereo not given) | / | / | . | /
CCCOc1nccnc1NC1CCN(C(=O)c2cccs2)CC1 | . | . | ? | .
COc1cc(F)ccc1-c1cc(C(=O)NCc2cnn(C)c2)c2c(c1)N(C)CCO2 | . | . | 39.8µM | .
COc1nccnc1NC1CCN(C(=O)c2n[nH]c3c2CCCC3)CC1 | . | . | 31.6µM | .
Cc1ccc(C(=O)NC23CC4CC(CC(C4)C2)C3)cc1Cl | / | / | . | /
Cc1nn(-c2ccccc2)c2c1C(C1CC1)N(C1CCN(C(=O)c3ccc(F)cc3)C1)C2=O (stereo not given) | / | . | / | /
SMILES | HEK293 viab | IP6K1 inhibitor | KDM5B inhibitor | SNCA expr inh
N#Cc1cccc(-c2ccnc(N[C@H]3CO[C@H]4[C@@H]3OC[C@@H]4NC(=O)c3cccs3)n2)c1 | . | . | 32µM | .
Cn1ncc2c(C(=O)NCC3CC3)cc(-c3ccccc3F)nc21 | / | . | / | /
Cc1cc(C)n(Cc2ccc(C(=O)NN)o2)n1 | / | / | . | /
Cc1cccc(-c2cccc(NC(=O)C3CCCN(C(=O)c4cccc(C)n4)C3)c2)c1 (stereo not given) | . | . | . | .
Cc1ccc(NC(=O)c2cc(NC(=O)C3CC3)cc3nc(C)ccc23)cc1 | . | . | ? | .
Cc1cn2nc(-c3nc(C4CCCN(C(=O)c5ccc(C)s5)C4)no3)cc2c(=O)[nH]1 (stereo not given) | . | . | 28.2µM | .
Cc1nc(NCC2CC2)ncc1C(=O)O | . | . | 22µM | .
Cc1cccc(OCC(=O)NCc2nnc3ccc(-c4ccc(F)cc4)nn23)c1 | . | . | 35µM | .
COc1cc(F)ccc1-c1cc(C(=O)NCc2cccnc2)c2c(c1)N(C)CCO2 | . | . | 28.2µM | .
COCCCNC(=O)c1cn2cc(-c3cccc(C#N)c3)sc2n1 | . | . | / | .
CCOCC1(C)COc2ccc(C(=O)NCc3cc(OC)cc(OC)c3)cc2N1 (stereo not given) | . | . | 31.6µM | .
Cc1c(C)n(C)c2ccc(C(=O)N3CCN(c4ccccn4)CC3)cc12 | / | / | . | /
Cc1cccc(-n2nc(-c3c(C)nc4scc(CC(=O)N5CCCC5)n4c3=O)cc2C)c1 | . | . | 28µM | .
CN(C)CCOCC1(C)COc2ccc(C(=O)Nc3cccc(Cl)c3)cc2N1 (stereo not given) | . | . | 35.5µM | .
